# Source: PubChem BioAssay
# Assay: probe aShh binding to arrayed compounds – biochemical, biotinylated probe, 635/667 nm fluorescence, primary screen (AID 1114);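 further: probe is biotin-labelled aShh protein from a stem cell growth factor screen; measures binding of labelled protein to compounds printed on the slide; score merges feature fluorescence at 667 nm with signal-to-noise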
# Conditions: small-molecule microarray, higher = more signal
row,Compound,composite z-score
1,C=CCN1C(=O)[C@@]2(O[C@@H](CCO)[C@H]([Si](C)(C)c3ccc(OC)cc3)[C@H]2C)c2cc(NC(C)=O)ccc21,-0.0769
2,O=C1O[C@@H](c2ccccc2)[C@@H](c2ccccc2)N2[C@@H](c3ccc(O)cc3)[C@]3(C(=O)Nc4ccc(C#CCCO)cc43)[C@@H](C(=O)N3CCCCCCC3)[C@H]12,-0.116
3,NC(=O)[C@]1(Cc2ccccc2)N=C(c2ccc(OCCCO)cc2)O[C@@H]1c1ccccc1,0.409
4,O=C1O[C@H](c2ccccc2)[C@H](c2ccccc2)N2[C@H]1[C@@H](C(=O)NC[C@H](O)c1ccccc1)[C@]1(C(=O)Nc3ccc(C#CC4=CCCCC4)cc31)[C@H]2c1ccc(O)cc1,-0.0146
5,C=C[C@H](C)[C@H](O)c1ccc(OCCO)cc1,-0.108
6,O=S(=O)(NCCCO)c1ccc(Br)cc1,-0.138
7,O=C1c2ccccc2[C@](Cc2ccccc2I)(C(=O)O)[C@H](c2ccc(CO)cc2)N1Cc1ccccc1C(F)(F)F,-0.0382
8,CCOC(=O)C1=C[C@@H](C(C)(C)C)N(S(=O)(=O)c2ccc(C)cc2)[C@H]1c1ccc(Cl)c(Cl)c1,0.213
9,COCC1=C([C@H](O)CCc2ccccc2)[C@H](CO)[C@@H]2C(=O)N(Cc3ccccc3)C(=O)[C@@H]2C1,-0.214
10,C[N+](C)(C)CCCC[C@@H]1NC(=O)[C@H]2C[C@@H](C(=O)O)[C@@H](c3cccc(OCCO)c3)N2C1=O,2.34
11,COc1ccc([Si](C)(C)[C@H]2[C@H](CC(=O)N3CCC[C@H]3CO)O[C@@]3(C(=O)N(Cc4cccc(N5CCC5=O)c4)c4ccccc43)[C@@H]2C)cc1,0.265
12,C=CCNC(=O)[C@H]1[C@@H]2C(=O)O[C@@H](c3ccccc3)[C@@H](c3ccccc3)N2[C@@H](c2ccc(OCCO)cc2)[C@]12C(=O)N(C(=O)OCCOC)c1ccc(C#CC3(O)CCCCCC3)cc12,-0.0035
13,CCCCN1CC=CC23O[C@@H]4C=CCCOC(=O)C4[C@H]2C(=O)N(CCCO)[C@@H]3C1=O (stereo partly specified),-0.2
14,O=C(N1CCCCC1)[C@]1(CCS(=O)(=O)c2ccccc2)N=C(c2ccc(OCCCO)cc2)O[C@@H]1c1ccccc1,1.49
15,O=C1c2ccccc2[C@@]2(Cc3ccccc3N(Cc3ccccc3)C2=O)[C@H](c2ccc(CO)cc2)N1Cc1ccccc1C(F)(F)F,0.0684
16,CC(C)C(=C=CC[C@H](O)c1ccccc1OCCO)CCO,0.0639
17,C=CCC(OC(C)=O)[C@@H]1[C@@H](N(Cc2cc3ccccc3o2)C(=O)c2ccc(C)cc2)c2cc(OCCCO)ccc2N1C(=O)c1ccc(-c2ccccc2)cc1 (stereo partly specified),0.0141
18,CC(C)(C)OC(=O)CC[C@@]1(C(=O)NCC(O)CO)N=C(c2ccc(OCCCO)cc2)O[C@@H]1c1ccccc1 (stereo partly specified),0.223

row,Compound,composite z-score
1,CCOC(=O)C1=CC[C@@H](c2cccc(Cl)c2)N(S(=O)(=O)c2ccc(C)cc2)[C@H]1c1ccc(C#N)cc1,0.0638
2,COC(=O)[C@@]1(Cc2ccc(OC)cc2)[C@H]2c3cc(C(=O)N(C)C)n(Cc4ccc(OC)c(OC)c4)c3C[C@H]2CN1C(=O)c1ccccc1,0.173
3,OCCCc1cc[n+](Cc2cccc(OC(F)(F)F)c2)cc1,0.199
4,O=C1O[C@@H](c2ccccc2)[C@@H](c2ccccc2)N2[C@@H](c3ccc(O)cc3)[C@]3(C(=O)Nc4ccccc43)[C@@H](C(=O)N3CCCCCCC3)[C@H]12,2.07
5,COCCCNC(=O)[C@@]1(C)c2ccccc2C(=O)N(Cc2ccccc2)[C@H]1c1ccc(CO)cc1,0.0284
6,COc1ccc([Si](C)(C)[C@H]2[C@H](CCO)O[C@@]3(C(=O)N(Cc4ccccc4)c4ccc(N5C(=O)COc6ccccc65)cc43)[C@@H]2C)cc1,0.108
7,C=C(C)[C@@H]1CC=C(C(O)C2C=CC3C(=O)N(Cc4ccccc4)C(=O)C3N2n2cnnc2)CC1 (stereo partly specified),-0.156
8,C=C(CCCC)C(=O)CC[C@H](OC(=O)c1ccccc1-c1ccccc1C(=O)O)c1ccc(CO)o1,-0.108
9,O=C1C2C=CC(C(O)C3CC=CCC3)N(n3cnnc3)C2C(=O)N1Cc1ccccc1 (stereo unspecified),0.0684
10,C=CCC(OC(C)=O)[C@@H]1[C@@H](N(Cc2cc3ccccc3o2)C(=O)c2ccc(-c3ccccc3)cc2)c2cc(OCCCO)ccc2N1C(=O)Cc1ccc2ccccc2c1 (stereo partly specified),-0.0709
11,O=[N+]([O-])c1ccc(C[n+]2ccc(CCCO)cc2)o1,-0.0035
12,CC(c1ccccc1)C(O)C1C=CC2C(=O)N(Cc3ccccc3)C(=O)C2N1n1cnnc1 (stereo unspecified),0.297
13,O=C1C2C=CC(C(O)c3cccc4ccccc34)N(n3cnnc3)C2C(=O)N1Cc1ccccc1 (stereo unspecified),-0.309
14,O=C1C2C=CC(C(O)c3ccc(B(O)O)cc3)N(Nc3ccc([N+](=O)[O-])cc3)C2C(=O)N1c1ccccc1 (stereo unspecified),-0.0146
15,COCCOC(=O)N1C(=O)[C@@]2(c3ccccc31)[C@H](c1ccc(O)cc1)N1[C@H](c3ccccc3)[C@H](c3ccccc3)OC(=O)[C@H]1[C@@H]2C(N)=O,0.0899
16,O=C1C2C=CC(C(O)CCc3ccccc3)N(Nc3ccccc3)C2C(=O)N1c1ccccc1 (stereo unspecified),0.382
17,COc1ccc([Si](C)(C)[C@H]2[C@H](CC(=O)N3CCC[C@H]3CO)O[C@@]3(C(=O)N(c4ccccc4)c4ccccc43)[C@@H]2C)cc1,-0.13
18,CCCNC(=O)[C@@]1(C)c2ccccc2C(=O)N(Cc2ccc(OC(F)(F)F)cc2)[C@H]1c1ccc(CO)cc1,-0.222
